ChEMBL document CHEMBL5606458, “ASAP - ZIKV NS2B-NS3 protease fluorescence single point” (2024)
Among all 2,700 compounds or so, about 160 (5.9%) showed an effect of 50% or more. Many of the other results were omitted from the sample, so strong results are more common in it than they were.

Target: Nonstructural protein 3 (Zika virus) (UniProt A0A024AXB9)
[1] = PRVABC59, Concentration 50.0 uM, Number of replicates 1.0
[2] = PRVABC59, Concentration 15.0 uM, Number of replicates 1.0

Nonstructural protein 3 (Zika virus), sequence (A0A024AXB9 as listed by the source): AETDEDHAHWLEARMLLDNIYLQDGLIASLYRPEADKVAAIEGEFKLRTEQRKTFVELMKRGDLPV

O=Cc1ccc(N2CCC(C(=O)NCCc3cc(F)cc(F)c3)CC2)cc1
inhibition [1]: 19.3%

N#Cc1cccc(NC(=O)c2cccc(OCc3c(Cl)cccc3Cl)c2)c1
inhibition (PRVABC59, Concentration 49.5 uM, Number of replicates 2.0, Standard deviation 1.7651619405536074 %): 6.21%
inhibition (PRVABC59, Concentration 99.01 uM, Number of replicates 2.0, Standard deviation 1.834624667346594 %): 10%
inhibition (PRVABC59, Concentration 198.0 uM, Number of replicates 2.0, Standard deviation 2.6293560952864428 %): 8.42%

O=C(NCc1ccccc1Oc1ccccc1)c1cc(Cl)ccc1NS(=O)(=O)c1ccc(Oc2ccccc2Cl)cc1
inhibition [2]: 15.7%

O=Cc1ccc(N2CCC(C(=O)NCCN3C(=O)CSC3=O)CC2)cc1
inhibition [1]: 24.5%

Cc1cc(CO)c2cccc(Cc3ccccc3NC(=O)CCC3CCNCC3)c2n1
inhibition (PRVABC59, Concentration 49.95 uM, Number of replicates 2.0, Standard deviation 0.020358613704702253 %): 4.96%
inhibition (PRVABC59, Concentration 99.9 uM, Number of replicates 2.0, Standard deviation 1.9188023762412802 %): 26.8%

Cc1cc(CO)c2cccc(Cc3cccc(NC(=O)CCC4CCNCC4)c3)c2n1
inhibition (PRVABC59, Concentration 49.95 uM, Number of replicates 2.0, Standard deviation 0.07125447361688171 %): 70.2%
inhibition (PRVABC59, Concentration 99.9 uM, Number of replicates 2.0, Standard deviation 0.2799306012648679 %): 94.6%

Cc1cc(CO)c2cccc(Cc3ccccc3NC(=O)Cc3c(C)c4c(=O)[nH]n(C)c4[nH]c3=O)c2n1
inhibition (PRVABC59, Concentration 49.95 uM, Number of replicates 2.0, Standard deviation 2.3870518401485845 %): 19.5%
inhibition (PRVABC59, Concentration 99.9 uM, Number of replicates 2.0, Standard deviation 1.6185118125725577 %): 39.4%

Cc1cc(CO)c2cccc(NC(=O)CC3CNC3)c2n1
inhibition (PRVABC59, Concentration 49.95 uM, Number of replicates 2.0, Standard deviation 1.5957700474656553 %): -6.72%
inhibition (PRVABC59, Concentration 99.9 uM, Number of replicates 2.0, Standard deviation 1.1039918524960535 %): -6.98%

Cc1cc(CO)c2cccc(NC(=O)CC3CCNCC3)c2n1
inhibition (PRVABC59, Concentration 49.95 uM, Number of replicates 2.0, Standard deviation 2.2586421938534733 %): 41.5%
inhibition (PRVABC59, Concentration 99.9 uM, Number of replicates 2.0, Standard deviation 1.48045087514324 %): 81%

Cc1cc(CO)c2cccc(NC(=O)Cc3c(C)c4c(=O)[nH]n(C)c4[nH]c3=O)c2n1
inhibition (PRVABC59, Concentration 49.95 uM, Number of replicates 2.0, Standard deviation 0.16559867672197162 %): 15%
inhibition (PRVABC59, Concentration 99.9 uM, Number of replicates 2.0, Standard deviation 1.570678848435362 %): 29.8%

Cc1cc(CO)c2cccc(Cc3cccc(NC(=O)Cc4c(C)c5c(=O)[nH]n(C)c5[nH]c4=O)c3)c2n1
inhibition (PRVABC59, Concentration 49.95 uM, Number of replicates 2.0, Standard deviation 0.9685022100006885 %): 29.7%
inhibition (PRVABC59, Concentration 99.9 uM, Number of replicates 2.0, Standard deviation 0.32116033435216484 %): 54.1%

Cc1cc(CO)c2cccc(Cc3cccc(NC(=O)C[C@H]4CCCN4)c3)c2n1
inhibition (PRVABC59, Concentration 49.95 uM, Number of replicates 2.0, Standard deviation 0.1706171862678608 %): -9.82%

Cc1cc(CO)c2cccc(NCC3CCNCC3)c2n1
inhibition (PRVABC59, Concentration 99.9 uM, Number of replicates 2.0, Standard deviation 2.951218090372617 %): -5.37%

Cc1cc(CO)c2cccc(NC(=O)C[C@H]3CCCN3)c2n1
inhibition (PRVABC59, Concentration 49.95 uM, Number of replicates 2.0, Standard deviation 2.649580260544395 %): 3.54%
inhibition (PRVABC59, Concentration 99.9 uM, Number of replicates 2.0, Standard deviation 2.639543831508496 %): 13.9%

Cc1cc(CO)c2cccc(NC(=O)CCC3CCNCC3)c2n1
inhibition (PRVABC59, Concentration 49.95 uM, Number of replicates 2.0, Standard deviation 0.05519955890732387 %): 98.6%
inhibition (PRVABC59, Concentration 99.9 uM, Number of replicates 2.0, Standard deviation 0.045159842417240824 %): 96.7%

Cc1cc(CO)c2cccc(Cc3cccc(NC(=O)CNC4CC4)c3)c2n1
inhibition (PRVABC59, Concentration 49.95 uM, Number of replicates 2.0, Standard deviation 2.20382385319093 %): -2.08%
inhibition (PRVABC59, Concentration 99.9 uM, Number of replicates 2.0, Standard deviation 2.3107066172874657 %): 1.16%

Cc1cc(CO)c2cccc(Cc3ccccc3C(=O)N3CCO[C@@H](CN)C3)c2n1
inhibition (PRVABC59, Concentration 99.9 uM, Number of replicates 2.0, Standard deviation 2.9992587541792743 %): -6.8%

O=Cc1ccc(N2CCC(C(=O)Nc3cc(Cl)c(F)cc3F)CC2)cc1
inhibition [1]: 26.1%

COc1ccccc1N1CCN(C(=O)c2cc(Cl)ccc2NS(=O)(=O)c2ccc(Oc3ccccc3Cl)cc2)CC1
inhibition [2]: 8.47%

O=Cc1ccc(N2CCC(C(=O)Nc3ncc(F)cc3Br)CC2)cc1
inhibition [1]: 19.1%

C[C@@H](NC(=O)OCc1ccccc1)C(=O)Nc1cccc(CN)c1
inhibition (PRVABC59, Concentration 49.5 uM, Number of replicates 2.0, Standard deviation 0.22300909071478295 %): -5.65%
inhibition (PRVABC59, Concentration 99.01 uM, Number of replicates 2.0, Standard deviation 0.06482809074333463 %): -3.85%
inhibition (PRVABC59, Concentration 198.0 uM, Number of replicates 2.0, Standard deviation 0.9413049329503056 %): -1.69%

CCOc1ccc(CNC(=O)c2cc(Cl)ccc2NS(=O)(=O)c2ccc(Oc3ccccc3Cl)cc2)cc1
inhibition [2]: 30.8%

Cc1cc(CO)c2cccc(Cc3cccc(C(=O)N4CC[C@@H](CO)C4)c3)c2n1
inhibition (PRVABC59, Concentration 49.95 uM, Number of replicates 2.0, Standard deviation 1.594011680945781 %): -6.14%
inhibition (PRVABC59, Concentration 99.9 uM, Number of replicates 2.0, Standard deviation 1.5520642713220405 %): 3.44%

Cc1cc(CO)c2cccc(Cc3ccccc3C(=O)N3CCC(CN)CC3)c2n1
inhibition (PRVABC59, Concentration 49.95 uM, Number of replicates 2.0, Standard deviation 5.668177927575499 %): 56.2%
inhibition (PRVABC59, Concentration 99.9 uM, Number of replicates 2.0, Standard deviation 1.410491152712613 %): 37.7%

Cc1cc(CO)c2cccc(Cc3cccc(C(=O)N4CCC(C(=O)O)CC4)c3)c2n1
inhibition (PRVABC59, Concentration 49.95 uM, Number of replicates 2.0, Standard deviation 0.6921367263576601 %): -3.78%
inhibition (PRVABC59, Concentration 99.9 uM, Number of replicates 2.0, Standard deviation 0.04719115192807187 %): -2.12%

Cc1cc(CO)c2cccc(Cc3ccccc3C(=O)N3CCC(C(=O)O)CC3)c2n1
inhibition (PRVABC59, Concentration 49.95 uM, Number of replicates 2.0, Standard deviation 1.0591789629357544 %): -4.89%
inhibition (PRVABC59, Concentration 99.9 uM, Number of replicates 2.0, Standard deviation 2.3071221964090083 %): -5.26%

Cc1cc(CO)c2cccc(Cc3cccc(C(=O)N4CCC(CN)CC4)c3)c2n1
inhibition (PRVABC59, Concentration 49.95 uM, Number of replicates 2.0, Standard deviation 0.3303341859864401 %): 94.6%
inhibition (PRVABC59, Concentration 99.9 uM, Number of replicates 2.0, Standard deviation 0.3198467013777773 %): 90.9%

Cc1cc(CO)c2cccc(Cc3ccccc3C(=O)N3CC[C@@H](O)C3)c2n1
inhibition (PRVABC59, Concentration 49.95 uM, Number of replicates 2.0, Standard deviation 0.18876460771228748 %): -8.95%
inhibition (PRVABC59, Concentration 99.9 uM, Number of replicates 2.0, Standard deviation 1.2164824655212059 %): -7.58%

O=C(N[C@H]1CC(=O)N(Cc2ccccc2)C1)c1cc(Cl)ccc1NS(=O)(=O)c1ccc(Oc2ccccc2Cl)cc1
inhibition [2]: 22%

Cc1cc(CO)c2cccc(Cc3cccc(C(=O)NCc4c(C)noc4C)c3)c2n1
inhibition (PRVABC59, Concentration 49.95 uM, Number of replicates 2.0, Standard deviation 0.6344586798768046 %): -2.24%
inhibition (PRVABC59, Concentration 99.9 uM, Number of replicates 2.0, Standard deviation 0.2674164432987103 %): 1.65%

O=C(c1cc(Cl)ccc1NS(=O)(=O)c1ccc(Oc2ccccc2Cl)cc1)N1CCN(C(=O)[C@H]2COc3ccccc3O2)CC1
inhibition [2]: 19.2%

Cn1cc(NC(=O)c2ccccc2C(F)(F)F)c(-c2ccccc2CO)n1
inhibition (PRVABC59, Concentration 49.5 uM, Number of replicates 2.0, Standard deviation 1.1938974234704913 %): -0.442%
inhibition (PRVABC59, Concentration 99.01 uM, Number of replicates 2.0, Standard deviation 1.523480341882225 %): 1.31%
inhibition (PRVABC59, Concentration 198.0 uM, Number of replicates 2.0, Standard deviation 2.1372444344514228 %): 2.85%

Cc1cc(Cl)c2c(N)ccc(C)c2n1
inhibition (PRVABC59, Concentration 49.95 uM, Number of replicates 2.0, Standard deviation 1.4741281735170297 %): 80.8%
inhibition (PRVABC59, Concentration 99.9 uM, Number of replicates 2.0, Standard deviation 0.2024559271573544 %): 83.6%

Cc1cc(Cl)c2cccc(N)c2n1
inhibition (PRVABC59, Concentration 49.95 uM, Number of replicates 2.0, Standard deviation 7.781875381379218 %): 5.79%
inhibition (PRVABC59, Concentration 99.9 uM, Number of replicates 2.0, Standard deviation 5.7320152302040395 %): 14.4%

Cc1cc(N)c2c(Cl)ccc(Cl)c2n1
inhibition (PRVABC59, Concentration 49.95 uM, Number of replicates 2.0, Standard deviation 14.266771188329304 %): -9.58%

O=Cc1ccc(N2CCC(C(=O)NCc3c(F)cc(F)c(F)c3F)CC2)cc1
inhibition (PRVABC59, Concentration 10.0 uM, Number of replicates 1.0): 22.5%

COc1ccc(CN2CCC(c3c[nH]c4cccnc34)CC2)cc1
inhibition (PRVABC59, Concentration 49.5 uM, Number of replicates 2.0, Standard deviation 0.21004326604655832 %): 0.598%
inhibition (PRVABC59, Concentration 99.01 uM, Number of replicates 2.0, Standard deviation 0.8142417098777236 %): 6.55%
inhibition (PRVABC59, Concentration 198.0 uM, Number of replicates 2.0, Standard deviation 1.1254172872302635 %): 14.8%

O=Cc1ccc(N2CCC(C(=O)N(Cc3cnn(-c4ccccc4)c3)C3CC3)CC2)cc1
inhibition [1]: 26.1%
